In PubChem BioAssay:
Where “and” joins values, the source holds several entries; their conditions need not be identical. Identical values can stand only once. Calls of active or inactive are those of the source. Unless noted, the rule behind the calls is not given here. Square brackets hold non-standard residues; d marks the D form. Peptide text beside a SMILES is read from it. Nle = CCCC[C@H](N)C(=O)O

How the values were obtained:
[1] = viability loss with induced miR-34 in A549 – imaging, A549 dox-inducible miR-34, nuclei and caspase counts, primary screen (AID 1347080;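 active = compounds whose cell count with miR-34 switched on is under 0.7 times the count with it off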); conditions: A549 miR-34 inducible, Hoechst nuclei count, 48 h
[2] = chitosan synthesis blockers in C. neoformans – flow cytometry, Cibacron Brilliant Red staining (AID 1347148); conditions: Cryptococcus neoformans chitosan, stronger effect = lower value; at 10 µM unless noted;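 note: compound exposure lasted three days at 37 degrees C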
[3] = stronger effect = lower value, cell number ratio, induced over uninduced
[4] = measured here: relative caspase fold change +Dox/-Dox
[5] = measured here: total cells with miR-34 induction, stronger effect = lower value
[6] = measured here: total cells without miR-34 induction

| SMILES | fold change [1, 3] | fold change [1, 4] | cell count [1, 5] | cell count [1, 6] | fold fluorescence [2] |
| --- | --- | --- | --- | --- | --- |
| CCCCCCCCCCC1=C(C)C(=O)C(OC)=C(OC)C1=O | 0.94 (inactive) | 1.42 | 3450 | 3660 | 4.65 [at 155.1 µM] (inactive) |
| CCCC[C@@H](C=O)NC(=O)[C@H](CC(C)C)NC(=O)[C@H](CC(C)C)NC(C)=O (Ac-Leu-Leu-[Nle]-aldehyde) | 0.909 (inactive) | 1.22 | 1540 | 1700 | 4.19 [at 130.4 µM] (inactive) |
| CC(C)C[C@@H](/C=C/S(C)(=O)=O)NC(=O)[C@H](CC(C)C)NC(=O)[C@H](CC(C)C)NC(=O)OCc1ccccc1 | 0.878 (inactive) | 1.63 | 585 | 666 | 3.84 [at 90.6 µM] (inactive) |
| NC(=NCc1ccc(Cl)cc1Cl)NC(=O)c1nc(Cl)c(N)nc1N | 1.01 (inactive) | 0.617 | 1450 | 1430 | 10.2 [at 117.6 µM] (inactive) |
| CCCCC/C=C\C\C=C/C=C/C=C/[C@@H](SC[C@H](N)C(=O)O)[C@@H](O)CCCC(=O)O | 1.09 (inactive) | 1.02 | 6150 | 5660 | 3.87 [at 1 µM] (inactive) |
| CCCCCC(=O)/C=C/C=C\C/C=C\C/C=C\CCCC(=O)O | 0.995 (inactive) | 1.32 | 6100 | 6140 | 5.6 [at 1 µM] (inactive) |
| CCCCC/C=C\C/C=C\CCCCCCCC(=O)O[C@@H](CO)COC(=O)CCCCCCCCCCCCCCCCC | 0.999 (inactive) | 1.31 | 6430 | 6430 | 4.76 (inactive) |
| CC1(C)Oc2ccc(C#N)cc2[C@@H](OC2=CC(=O)CC2)[C@@H]1O | 0.927 (inactive) | 1.24 | 5940 | 6400 | 3.79 [at 167 µM] (inactive) |
| C=C[C@@]1(C)CC(=O)[C@]2(O)[C@@]3(C)[C@H](O)CCC(C)(C)[C@@H]3[C@H](O)[C@H](OC(C)=O)[C@@]2(C)O1 | 0.854 (inactive) | 0.977 | 5250 | 6150 | 6.21 [at 121.8 µM] (inactive) |
| CCCCC[C@@H](O)/C=C/[C@H]1[C@H](C/C=C\CCCC(=O)O)C(=O)C[C@@H]1O | 0.916 (inactive) | 0.858 | 4850 | 5300 | 3.88 (inactive) |
| CSCC[C@H](NC(=O)[C@H](Cc1ccccc1)NC[C@@H](NC[C@@H](N)CS)C(C)C)C(=O)O | 0.931 (inactive) | 1.07 | 6180 | 6640 | 4.75 [at 106.2 µM] (inactive) |
| CCCC[C@@H](C)/C=C(C)/C=C(\C)C(=O)NC1=C[C@@](O)(/C=C/C=C/C=C/C(=O)NC2=C(O)CCC2=O)[C@@H]2O[C@@H]2C1=O | 1.01 (inactive) | 1.03 | 1310 | 1290 | 7.73 [at 90.8 µM] (inactive) |
| CC(C)[C@@H]1NC(=O)[C@H](Cc2ccccc2)NC(=O)[C@@H](CC(=O)O)NC(=O)CNC(=O)[C@H](CCCN=C(N)N)NC1=O | 1.03 (inactive) | 0.655 | 1320 | 1280 | 6.81 [at 87 µM] (inactive) |
| CC(=O)OCOC(c1cc([N+](=O)[O-])ccc1Oc1ccc(Br)cc1)P(=O)(OCOC(C)=O)OCOC(C)=O (stereo not given) | 1.27 (inactive) | 0.666 | 3110 | 2450 | 3.77 [at 80.6 µM] (inactive) |
| CCCCC/C=C\C\C=C/C=C/C=C/[C@@H](SC[C@H](N)C(=O)NCC(=O)O)[C@@H](O)CCCC(=O)O | 0.978 (inactive) | 1.35 | 5990 | 6130 | 3.83 [at 1 µM] (inactive) |
| N#C/C(=C/c1ccc(O)c(O)c1)C(=O)OC/C=C/c1ccccc1 | 1.11 (inactive) | 1.47 | 4460 | 4020 | 10.2 [at 155.6 µM] (inactive) |
| CCCCC[C@@H](O)/C=C/[C@H]1[C@H](C/C=C\CCCC(=O)O)[C@H](O)C[C@@H]1O | 1.15 (inactive) | 0.636 | 6980 | 6050 | 3.65 (inactive) |
| Clc1ccc2ncnc(NCc3ccc4c(c3)OCO4)c2c1 | 0.968 (inactive) | 1.41 | 3640 | 3760 | 6.11 [at 159.4 µM] (inactive) |
| CCC(C)[C@@H](CO[C@@H](Cc1ccccc1)C(=O)N[C@@H](CCS(C)(=O)=O)C(=O)OC(C)C)NC[C@@H](N)CS (stereo not given in full) | 0.946 (inactive) | 1.27 | 3500 | 3700 | 3.05 [at 89.3 µM] (inactive) |
| Nc1ncnc2c1nc(Br)n2C1O[C@H]2COP(=O)(O)O[C@@H]2[C@@H]1O (stereo not given in full) | 0.835 (inactive) | 1.27 | 4570 | 5470 | 3.88 [at 122.5 µM] (inactive) |
| COc1ccc([C@H]2Sc3ccccc3N(CCN(C)C)C(=O)[C@H]2OC(C)=O)cc1 | 1.07 (inactive) | 1.13 | 5870 | 5500 | 4.51 [at 120.6 µM] (inactive) and 3.48 [at 120.6 µM] (inactive) |
| CC(=O)N[C@@H](CC(C)C)C(=O)N[C@@H](CC(C)C)C(=O)N[C@H](C=O)CCCN=C(N)N | 0.979 (inactive) | 0.761 | 5980 | 6110 | 4.98 [at 117.2 µM] (inactive) |
